# Source: PubChem BioAssay
# The source made the active and inactive calls.
# Assays:
# [1] = A549 cell viability effects, profiling panel, calcein-AM fluorescence, 48 h, basal (AID 1162); conditions: higher = more signal; also: test concentration not given here
# [2] = adipocyte viability effects, profiling panel, cell-based, 3T3-L1 adipocytes, calcein-AM fluorescence, 48 h, basal (AID 1163); conditions: 3T3-L1 adipocytes viability, higher = more signal; also: test concentration not given here
# [3] = HepG2 cell viability effects, profiling panel, calcein-AM fluorescence, 48 h, basal (AID 1164); conditions: higher = more signal; also: test concentration not given here
# [4] = MM1S cell viability effects, profiling panel, calcein-AM fluorescence, 48 h, basal (AID 1165); conditions: higher = more signal;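 also: viability of MM1S multiple myeloma cells under basal unstimulated conditions; test concentration not given here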
# [5] = basal RPMI8226 viability, no added stimulus, profiling panel, cell-based, calcein-AM fluorescence, 48 h, PK04 Diversity Set (AID 1166); conditions: RPMI8226 myeloma viability, higher = more signal;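 also: cells grown under basal conditions without added stimulus; test concentration not given here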
# [6] = basal HepG2 mitochondrial membrane potential changes, profiling panel, cell-based, JC-1 fluorescence, 24 h, 100 nL compound (AID 1167); conditions: higher = more signal; also: test concentration not given here
# [7] = basal 3T3-L1 adipocyte mitochondrial potential changes, profiling panel, cell-based, JC-1 fluorescence, 3T3-L1 adipocytes, 24 h, 100 nL compound (AID 1168); conditions: JC-1 mitochondrial fluorescence, higher = more signal, called active from +8 up or from −8 down; also: test concentration not given here
# [8] = basal RPMI8226 mitochondrial membrane potential changes, profiling panel, cell-based, JC-1 fluorescence, 24 h, 100 nL compound (AID 1169); conditions: RPMI8226 myeloma, JC-1 mitochondrial potential fluorescence, higher = more signal; also: test concentration not given here
# [9] = basal MM1S mitochondrial membrane potential changes, profiling panel, cell-based, JC-1 fluorescence, 24 h, 100 nL compound (AID 1170); conditions: higher = more signal; also: test concentration not given here
# [10] = A549 lung cancer cell viability effects, profiling panel, resazurin fluorescence, 24 h, PK04 Diversity Set (AID 1171); conditions: higher = more signal, called active from +8 up or from −8 down; also: test concentration not given here
# [11] = HepG2 liver cancer cell viability effects, profiling panel, resazurin fluorescence, 24 h, PK04 Diversity Set (AID 1172); conditions: higher = more signal; also: test concentration not given here
# [12] = basal S. cerevisiae growth modulation, no modifier, primary screen, OD600, strain BY4716, 24 h, basal condition (AID 1173); conditions: OD600, 24 h, higher = more signal, called active from +8 up or from −8 down
# [13] = MM1S myeloma cell viability, profiling panel, resazurin fluorescence, basal, 24 h, PK04 Diversity Set (AID 1174); conditions: higher = more signal, called active from +8 up or from −8 down;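 also: MM1S multiple myeloma cell line; test concentration not given here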
# [14] = molecular target: Dihydroorotate dehydrogenase (quinone), mitochondrial (Plasmodium falciparum (isolate 3D7)) (UniProt Q08210); assay: PfDHODH enzyme inhibitors, primary screen, biochemical, C-terminal His tag, absorbance 600 nm (AID 1175); conditions: DCIP absorbance 600 nm, higher = more signal, called active from +8 up or from −8 down;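 also: recombinant parasite enzyme with a five histidine tag at its C terminus; test concentration not given here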
# Dihydroorotate dehydrogenase (quinone), mitochondrial (Plasmodium falciparum (isolate 3D7)), sequence (Q08210 whole entry, looked up): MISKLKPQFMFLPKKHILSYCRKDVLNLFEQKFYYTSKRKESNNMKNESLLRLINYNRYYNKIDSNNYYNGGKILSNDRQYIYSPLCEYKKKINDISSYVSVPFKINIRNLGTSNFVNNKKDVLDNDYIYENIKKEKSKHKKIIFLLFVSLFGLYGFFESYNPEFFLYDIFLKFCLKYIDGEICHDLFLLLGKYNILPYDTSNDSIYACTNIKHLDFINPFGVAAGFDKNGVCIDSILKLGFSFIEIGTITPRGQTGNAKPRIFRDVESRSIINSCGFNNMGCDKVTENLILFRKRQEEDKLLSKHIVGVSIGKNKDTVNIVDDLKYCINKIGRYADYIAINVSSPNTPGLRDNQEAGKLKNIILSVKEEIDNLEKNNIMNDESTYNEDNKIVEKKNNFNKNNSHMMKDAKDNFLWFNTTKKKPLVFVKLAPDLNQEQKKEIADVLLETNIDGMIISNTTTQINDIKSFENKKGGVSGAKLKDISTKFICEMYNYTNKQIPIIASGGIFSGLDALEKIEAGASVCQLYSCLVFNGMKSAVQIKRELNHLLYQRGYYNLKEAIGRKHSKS
# [15] = S. cerevisiae RM11-1a growth modifiers, primary screen, strain RM11-1a, OD600, basal, 24 h (AID 1177); conditions: OD600, 24 h, higher = more signal, called active from +8 up or from −8 down;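 also: cultures grown under basal conditions with no added stressor; test concentration not given here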
# [16] = E. coli acrAB mutant growth effects, primary screen, E. coli filamentation inducers, strain DRC39, OD650, 24 h (AID 1178); conditions: higher = more signal, called active from +8 up or from −8 down;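 also: growth measured as culture turbidity by optical density at 650 nm; test concentration not given here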
# [17] = E. coli acrAB mutant growth effects, primary screen, E. coli filamentation inducers, strain DRC39, OD650, 48 h (AID 1179);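 also: screen aims at cell division blockers that make cells filament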; conditions: E. coli DRC39 delta-acrAB growth, higher = more signal, called active from +8 up or from −8 down
# [18] = RPMI8226 myeloma cell viability, profiling panel, resazurin fluorescence, basal, 24 h, PK04 Diversity Set (AID 1180); conditions: higher = more signal;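 also: RPMI8826 multiple myeloma cell line at 5000 cells per well; test concentration not given here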
# [19] = molecular target: E3 ubiquitin-protein ligase XIAP (Homo sapiens) (UniProt P98170); assay: XIAP binders, primary screen, biophysical, small-molecule microarray, fluorescence 635 nm (AID 1181); conditions: small-molecule microarray binding, higher = more signal;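 also: score merges 667 nm emission and signal to noise over triplicate slides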
# E3 ubiquitin-protein ligase XIAP (Homo sapiens), sequence (P98170 whole entry, looked up): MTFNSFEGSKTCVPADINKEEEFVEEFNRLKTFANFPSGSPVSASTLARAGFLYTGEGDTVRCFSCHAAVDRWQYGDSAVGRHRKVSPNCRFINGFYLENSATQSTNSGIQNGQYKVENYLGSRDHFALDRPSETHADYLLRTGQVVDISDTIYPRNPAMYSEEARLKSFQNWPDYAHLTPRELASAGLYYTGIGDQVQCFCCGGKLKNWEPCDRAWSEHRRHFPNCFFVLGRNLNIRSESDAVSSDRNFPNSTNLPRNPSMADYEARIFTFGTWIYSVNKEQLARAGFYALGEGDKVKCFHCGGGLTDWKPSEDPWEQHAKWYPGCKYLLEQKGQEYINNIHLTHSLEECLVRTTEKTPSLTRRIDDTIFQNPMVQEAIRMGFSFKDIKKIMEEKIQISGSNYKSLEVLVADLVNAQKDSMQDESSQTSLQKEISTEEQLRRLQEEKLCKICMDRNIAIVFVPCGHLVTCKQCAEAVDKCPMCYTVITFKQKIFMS
Compound,z-score [1],z-score [2],z-score [3],z-score [4],z-score [5],z-score [6],z-score [7],z-score [8],z-score [9],z-score [10],z-score [11],z-score [12],z-score [13],composite z-score [14],z-score [15],z-score [16],z-score [17],z-score [18],composite z-score [19]
COc1cc2c(cc1OC)CN(C(=O)[C@@H]1[C@H]3C(=O)O[C@H](c4ccccc4)[C@H](c4ccccc4)N3[C@H](c3ccccc3OCCO)[C@@]13C(=O)Nc1ccccc13)CC2,-0.225,1.85,-0.174,-0.998,-0.622,0.648,3.09 (inactive),-0.509,0.0343,0.872 (inactive),0.193,1.34 (inactive),0.255 (inactive),-0.495 (inactive),3.1 (inactive),0.392 (inactive),0.952 (inactive),0.105,-0.127
CC(C)N1CC=CC23O[C@@H]4/C=C\CCCOC(=O)C4[C@H]2C(=O)N(CCO)[C@@H]3C1=O (stereo partly specified),1.63,0.472,0.499,1.37,0.629,1.42,2.1 (inactive),-0.442,0.776,1.39 (inactive),1.09,-1.71 (inactive),0.998 (inactive),-1.71 (inactive),-2.54 (inactive),2.2 (inactive),2.25 (inactive),0.855,-0.16
CCC(=O)[C@]12O[C@@]3([C@@H]4C(=O)OCC[C@@H]41)N(Cc1ccccc1)C(C)=C(C(=O)OC)[C@@H](c1ccccc1)N3C2=O,0.997,0.873,-0.356,0.0552,1.08,0.499,0.995 (inactive),-0.752,-0.226,0.26 (inactive),0.859,-2.74 (inactive),0.83 (inactive),0.0379 (inactive),-0.704 (inactive),-0.101 (inactive),-0.0892 (inactive),0.95,0.0289
CCCC/C=C/[C@H]([C@@H](O)Cc1ccccc1)N(CC#Cc1ccccc1)Cc1ccccc1Br,1.44,-0.0982,0.632,0.558,0.0649,0.427,0.519 (inactive),-0.462,-0.435,2.84 (inactive),1.65,-1.44 (inactive),0.579 (inactive),0.197 (inactive),0.994 (inactive),2.75 (inactive),1.19 (inactive),0.788,-0.039
O=C1O[C@@H](c2ccccc2)[C@@H](c2ccccc2)N2[C@@H](c3ccc(O)cc3)[C@]3(C(=O)Nc4ccccc43)[C@@H](C(=O)N3CCN(c4ncccn4)CC3)[C@H]12,0.661,-0.957,1.15,-1.16,-1.77,-0.235,1.72 (inactive),-0.455,-0.618,-0.133 (inactive),0.838,-0.863 (inactive),-0.798 (inactive),-0.63 (inactive),-0.0045 (inactive),0.208 (inactive),1.05 (inactive),-0.442,-0.311
CC(=O)NCCCC[C@@H]1NC(=O)[C@@H]2C[C@H](C(=O)NCCCCCNC(=O)CS)[C@H](c3ccc(O)cc3)N2C1=O,1.69,0.349,-0.0748,0.372,1.33,1.36,0.985 (inactive),-0.418,-0.559,1.46 (inactive),1.25,-0.774 (inactive),1.19 (inactive),-0.961 (inactive),-3.21 (inactive),2.5 (inactive),2.03 (inactive),0.833,-0.131
CN1CCC(CCCO)=CC1C1CC1 (stereo unspecified),0.4,0.852,-0.879,-0.833,0.174,1.32,0.57 (inactive),0.201,0.389,-0.0682 (inactive),0.413,-0.821 (inactive),1.18 (inactive),-1.13 (inactive),-1.57 (inactive),0.887 (inactive),0.611 (inactive),0.63,0.77
CC(C)[Si]1(C(C)C)O[C@@H](c2ccccc2)c2cc(C3CC3)nc(-c3ccc(Oc4ccccc4)cc3)c21,-0.654,1.31,0.0626,-0.964,0.391,0.484,0.924 (inactive),0.38,0.484,1.6 (inactive),1.08,-0.225 (inactive),1.35 (inactive),0.967 (inactive),1.15 (inactive),1.3 (inactive),0.734 (inactive),0.688,-0.267
C[C@]1(C(=O)NCc2ccccc2)c2ccccc2C(=O)N(Cc2cc(C(F)(F)F)cc(C(F)(F)F)c2)[C@H]1c1ccc(CO)cc1,0.0361,1.95,0.292,-0.951,-1.46,1.07,-0.122 (inactive),-0.155,-0.177,0.805 (inactive),-0.331,-1.35 (inactive),0.865 (inactive),-1.4 (inactive),-2.4 (inactive),1.04 (inactive),0.528 (inactive),1.12,-0.177
CCCNC(=O)[C@@]1(Sc2ccc(C)cc2)CC(=O)N(Cc2ccccc2Cl)[C@@H]1c1ccc(CO)cc1,0.648,2.79,-0.597,0.189,0.154,0.00317,0.0754 (inactive),0.653,0.368,0.644 (inactive),-0.48,-0.573 (inactive),1.12 (inactive),-3.67 (inactive),-2.58 (inactive),1.23 (inactive),0.337 (inactive),1.13,0.105
COCCOC(=O)N1C(=O)[C@@]2(c3cc(C#CC4(O)CCCCCC4)ccc31)[C@H](C(=O)N1CCCCCCC1)[C@H]1C(=O)O[C@H](c3ccccc3)[C@H](c3ccccc3)N1[C@@H]2c1ccc(O)cc1,-0.475,2.45,-0.0416,-0.747,-0.733,-0.355,1.16 (inactive),-0.861,-0.219,0.627 (inactive),0.1,-0.975 (inactive),1.57 (inactive),0.0505 (inactive),0.322 (inactive),0.286 (inactive),0.264 (inactive),0.868,0.154
COc1ccc(CCNC(=O)[C@@]2(c3ccc([N+](=O)[O-])cc3)CC(=O)N(C(C)C)[C@@H]2c2ccc(CO)cc2)cc1,0.755,1.52,-0.627,0.701,0.159,-0.0592,-0.209 (inactive),1.05,0.323,0.1 (inactive),0.483,-1.12 (inactive),1.56 (inactive),-0.704 (inactive),-1.28 (inactive),0.793 (inactive),0.479 (inactive),1.19,-0.154
CO[C@@H]1COC(=O)[C@H](C)NC(=O)CC=C[C@@H](C)[C@H](OC)COC(=O)[C@H](C)NC(=O)CC=C[C@H]1C,1.2,-0.0006,1.01,0.419,0.973,0.51,1.44 (inactive),-1.04,1.95,0.787 (inactive),0.542,-0.786 (inactive),0.102 (inactive),0.32 (inactive),-0.161 (inactive),0.884 (inactive),0.552 (inactive),-0.171,-0.142
CO[C@H]1O[C@H](CO)[C@@H](OC(=O)CCc2ccccc2)[C@@H]2OC(=O)[C@H](Cc3cccc(Br)c3)C/C=C/C[C@@H](Cc3cccc(Br)c3)C(=O)O[C@@H]12,1.28,1.22,2.26,1.15,1.6,1.01,1.6 (inactive),-0.359,1.18,0.844 (inactive),1.13,-3.87 (inactive),1.5 (inactive),-0.578 (inactive),-4.01 (inactive),1.41 (inactive),1.14 (inactive),1.45,0.0356
CCN1C(C)=C(C(=O)OC)[C@@H](c2ccccc2)N2C(=O)[C@@]3(C(=O)OC)O[C@@]12[C@@H]1C(=O)N(c2ccccc2)C(=O)[C@@H]13,0.0365,1.67,-0.805,0.871,-0.892,0.564,1.17 (inactive),1.22,0.0907,0.677 (inactive),0.392,-1.07 (inactive),0.839 (inactive),0.295 (inactive),-0.85 (inactive),-0.631 (inactive),-0.21 (inactive),1.21,-0.18
C=C(/C(=C/C[C@@H](OC(=O)c1ccncc1)c1ccc(CO)o1)c1cnc2ccccc2c1)C(C)C,0.755,1.61,-0.993,-1.24,0.13,-0.75,0.03 (inactive),0.0616,0.627,0.382 (inactive),0.0389,-2.58 (inactive),0.558 (inactive),-6.53 (inactive),-0.475 (inactive),1.4 (inactive),0.811 (inactive),1.17,0.374
O=[N+]([O-])c1ccc(C[n+]2ccc3ccc(O)cc3c2)o1,1.21,0.233,-0.489,0.216,0.705,-1.43,-0.157 (inactive),-0.158,0.648,-1.02 (inactive),-0.104,-5.54 (inactive),0.342 (inactive),-2 (inactive),-0.234 (inactive),-0.55 (inactive),-0.688 (inactive),0.405,0.411
C=C(COC)/C(=C/C[C@@H](OC(=O)c1ccncc1)c1ccc(OCCO)cc1)c1cc(C(=O)OC)ccc1OC,1.13,1.51,0.183,-0.312,0.93,2.48,1.79 (inactive),0.116,0.487,1.6 (inactive),0.789,-2.19 (inactive),1.36 (inactive),-1.32 (inactive),-2.6 (inactive),2.65 (inactive),1.79 (inactive),1.16,-0.103
C=CCC(OC(C)=O)[C@@H]1[C@@H](N(Cc2ccc(-c3ccccc3)cc2)C(=O)c2ccc(C)cc2)c2cc(OCCCO)ccc2N1C(=O)c1ccc(-c2ccccc2)cc1 (stereo partly specified),3.37,0.626,1.87,-0.732,0.887,4.05,1 (inactive),-0.454,1.22,2.47 (inactive),2.15,-1.71 (inactive),1.55 (inactive),-1.08 (inactive),-3.45 (inactive),2.05 (inactive),1.27 (inactive),1.51,-0.467
